This passage reports Potency results from PubChem BioAssay (NCATS).

Unmarked numbers belong to inactive results. No rule for the calls is given here.
Potency is read from the fitted curve at half-maximal effect.

The assay has as its system HIV-1 nucleocapsid protein NCp7 (binding to TG oligonucleotide). Description: HIV Nucleocapsid (AID 346).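 Also: potency is for inhibitors that block NC binding and lower polarization.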 As to conditions: HIV-1 NC / fluorescein-TGTGTGTG probe, fluorescence polarization. In a few lines: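 Reagents dispensed (10 nM TG4xF, 100 nM HIV-1 NC), plates spun, compounds pin-transferred, then incubated 1 hr at room temperature before FP imaging. Buffer: Hepes pH 7.5, 250mM NaCl, 1uM ZnCl2, 100 uM TCEP, 5 mM 2-mercaptoethanol.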
On the technique in general: Polarisation of emitted light reports the rotation of a fluorescent probe.
As to `COc1cccc(Nc2ncc3nc(-c4ccc(Cl)cc4)c(=O)n(C4CC4)c3n2)c1`, the Potency was more than 4 µM.

With `COc1ccccc1-c1cc(NCc2cnc(C)cn2)ncn1`, the Potency is more than 20 µM.

`COc1cccc(Nc2ncc3nc(C)c(=O)n(Cc4cccs4)c3n2)c1`: the Potency is more than 4 µM.

`COc1ccc(Oc2ncc3nc(-c4cc(F)cc(F)c4)c(=O)n(C[C@H]4CCCO4)c3n2)cc1`: the Potency was more than 20 µM.

With `COc1ccc(CNc2nc(-c3cccnc3)nc3ccccc23)c(OC)c1`, the Potency is more than 20 µM.

Turning to `N#Cc1ccc(CN2CCC3(CC2)CCN(C(=O)c2cc(C(F)(F)F)cc(C(F)(F)F)c2)CC3)cc1`, the Potency is more than 20 µM.

As to `CS(=O)(=O)Nc1cccc(-c2nc(N3CCOCC3)c3ccccc3n2)c1`, the Potency is more than 20 µM.

As to `CC(C)CN1CCC2(CC1)CCN(C(=O)c1cccc(F)c1)CC2`, the Potency was more than 20 µM.

Regarding `COCCn1c(=O)c(-c2ccc(Cl)cc2)nc2cnc(OCc3ccccc3)nc21`, the Potency was more than 20 µM.

Take `CS(=O)(=O)N1CCC2(CC1)CN(c1ncccn1)C2`: the Potency was more than 20 µM.

As for `Cn1cccc1C(=O)N1CCC2(CCCN(C(=O)Nc3cccc(F)c3)C2)CC1`, the Potency is more than 20 µM.

On to `N#Cc1cccc(NC(=O)N2CC[C@@]3(CCCN(C(=O)c4ccncc4)C3)C2)c1`, for which the Potency was more than 20 µM.

Take `Cc1ccccc1-c1nccc(NCc2cccs2)n1`: the Potency is more than 20 µM.

`CC(C)NC(=O)N1CCC2(CC1)CCN(C(=O)c1ccncc1)CC2`: the Potency is more than 20 µM.

As to `CNc1cc(-c2c(C)noc2C)ncn1`, the Potency is more than 20 µM.

Take `COCCn1c(=O)c(-c2cccs2)nc2cnc(N3CCNCC3)nc21`: the Potency was 13 µM.

As to `O=C(c1cc(C(F)(F)F)cc(C(F)(F)F)c1)N1CCC2(CC1)CN(Cc1ccncc1)C2`, the Potency was more than 20 µM.

Take `O=S(=O)(c1ccccc1)N1CCC[C@@]2(CCN(c3ccccc3)C2)C1`: the Potency is more than 20 µM.

Take `CN(C)C(=O)c1ccc(-c2cncnc2NC2CCNCC2)cc1`: the Potency was more than 20 µM.

For the compound `COc1ncc2nc(-c3ccccc3)c(=O)n(C)c2n1`, the Potency is more than 20 µM.

For the compound `O=S(=O)(c1ccccc1)N1CCC2(CC1)CN(c1ncccn1)C2`, the Potency was more than 20 µM.

With `CN(C)c1ncc2nc(-c3cccs3)c(=O)n(C[C@H]3CCCO3)c2n1`, the Potency is more than 20 µM.

`COc1ccc(C(=O)N2CCC3(CC2)CCN(c2ccccc2)CC3)cc1`: the Potency was more than 20 µM.

Regarding `CS(=O)(=O)N1CCC2(CCCN(c3cccc(-c4ccccc4)c3)C2)CC1`, the Potency was more than 20 µM.

On to `COc1ccc(Oc2ncc3nc(-c4ccc(F)cc4)c(=O)n(C)c3n2)cc1`, for which the Potency is more than 20 µM.

Consider `COc1ccccc1-c1ccc2ncnc(Nc3ccccc3)c2c1`, for which the Potency is more than 20 µM.

Turning to `O=C(c1ccco1)N1CCC2(CC1)CCN(c1cccc(-c3ccccc3)c1)CC2`, the Potency is more than 20 µM.

In the case of `O=C(c1cccc(F)c1)N1CCC2(CC1)CN(c1cccc(-c3ccccc3)c1)C2`, the Potency is more than 20 µM.

For `COc1ccccc1CNc1ncncc1-c1cccnc1`, the Potency was more than 20 µM.

Consider `CC(=O)NCCNc1nc(-c2ccccc2CN(C)C)nc2ccccc12`, for which the Potency was more than 20 µM.

As for `COc1ccc(-c2nc3cnc(Nc4ccccc4)nc3n(C[C@H]3CCCO3)c2=O)cc1`, the Potency was more than 20 µM.

In the case of `COc1ccc(C(=O)N2CCC[C@@]3(CCN(Cc4ccccc4OC)C3)C2)cc1`, the Potency was more than 20 µM.

Regarding `CN1CCN(c2ncc3nc(-c4ccc(Cl)cc4)c(=O)n(-c4ccccc4)c3n2)CC1`, the Potency was more than 20 µM.

With `CNc1nc(-c2ccccc2Cl)nc2ccccc12`, the Potency was more than 20 µM.

For `COc1ccccc1CN1CCCC2(CCN(C(=O)c3c(C)noc3C)CC2)C1`, the Potency was more than 20 µM.

Turning to `COc1ccc(Oc2ncc3nc(C)c(=O)n(C)c3n2)cc1`, the Potency is more than 20 µM.

With `COc1ccccc1CN1CCCC2(CCN(C(=O)c3ccco3)CC2)C1`, the Potency was more than 20 µM.

Turning to `CN(C)C(=O)c1ccc(-c2nccc(N(C)Cc3ccco3)n2)cc1`, the Potency is more than 20 µM.

With `Fc1ccc(Nc2nc(-c3cccnc3)nc3ccccc23)cc1`, the Potency was more than 20 µM.

Take `Cn1cccc1C(=O)N1CCC2(CCCN(c3ccncc3)C2)CC1`: the Potency was more than 20 µM.
